Bioassay records: PubChem BioAssay, National Center for Advancing Translational Sciences (NCATS)
ClpP mod = qHTS Assay for Activators of ClpP | purified B. subtilis ClpP, FRET peptide cleavage, 20 min | ATP-dependent Clp protease proteolytic subunit (Bacillus subtilis (strain 168)), P80244 | AID 651965, 2013 | Potency, µM (titrated, usually from 57.5 µM), without a hit: at the top dose activity change, negative = active | hit rate 1.9% among 340,000; active = well fitted falling curve with a large enough effect; inconclusive = small, poorly fitted or top-dose-only effect; inactive = no such curve, though single readings can be large or run the other way; note: potency is the fitted concentration of half-maximal effect; the source files actives as falling curves though it sought activators and does not explain the sign; nearly all actives have a fitted effect of over 65% in size
Target sequence (P80244 whole entry, looked up): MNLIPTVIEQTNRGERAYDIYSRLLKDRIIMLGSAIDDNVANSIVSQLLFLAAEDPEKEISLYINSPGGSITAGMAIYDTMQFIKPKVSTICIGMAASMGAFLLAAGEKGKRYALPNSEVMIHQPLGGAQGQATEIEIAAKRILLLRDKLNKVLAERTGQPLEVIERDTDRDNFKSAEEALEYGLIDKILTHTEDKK
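FRET quenching reversal measured ClpP activation: 10 microg/mL B. subtilis ClpP at pH 8 with the FRET-FV decapeptide, read at 430 nm after 320 nm excitation. The 20-min minus 0-min signal was scaled between DMSO/no-enzyme wells and ADEP (5.8 microM final).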
Menin-MLL TR inh = menin-MLL binding inhibition, Texas Red mutant peptide. Potency, µM (top dose mostly 61.6 µM), without a hit: at the top dose FP activity change, negative = inhibition, hits mostly inhibitors. AID 1768. hit rate 0.23% among 270,000. O00255. Menin + Texas Red MLL mutant peptide, fluorescence polarization; active = well fitted inhibition curve with a large enough effect in the polarisation, with a control signal flat, not every such curve was filed as active; inconclusive = small, poorly fitted or top-dose-only effect, or effect the other way, or a change in a side signal; inactive = no such curve, though single readings can be large or run the other way; the % refers to the polarisation; note: potency is the fitted concentration of half-maximal effect; % of control where 0% means no effect
CXXC DNA block = blocks binding of human MLL CXXC domain to DNA; MLL-CXXC / FITC-HOXA9 DNA fluorescence polarization; hit rate 0.037% among 290,000; Q03164; Potency, µM (doses to about 115 µM), without a hit: top-dose activity change, negative = inhibition, most hits filed as inhibitors; active = well fitted inhibition curve with a large enough effect in the polarisation, with a control signal flat, not every such curve was filed as active; inconclusive = small, poorly fitted or top-dose-only effect, or effect the other way, or a change in a side signal; inactive = no such curve, though single readings can be large or run the other way; the % refers to the polarisation; note: potency is the fitted concentration of half-maximal effect
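Steps: dispense CXXC domain solution (7 uM) → pin compounds or unlabeled HOX-A9 DNA control → 5 min ambient → add FLSN-HOX-A9 solution (50 nM) → spin → 30 min ambient → fluorescence polarization. Tris pH 7.5/NaCl/DTT/BSA buffer.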
p53 reactivation = re-activators of mutant p53; hit rate 0.063% among 320,000; Potency, µM (highest dose often 92.2 µM), without a hit: at the top dose activity change, positive = activation, usual class: activators; H1299 p53-A138V BP100-luciferase reporter, luminescence, 24 h; active = well fitted activation curve with a large enough effect; inconclusive = small, poorly fitted or top-dose-only effect; inactive = no such curve, though single readings can be large or run the other way; note: potency is the fitted concentration of half-maximal effect; % of control where 0% means no effect; nearly all actives have a fitted effect of over 45% in size
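H1299 (p53-null), stable ts p53-A138V + BP100-Luc; 1000 cells/well, Opti-MEM/10% FBS; cpd 4 pt, 1:5; 24 h, 37 deg C, 5% CO2; detection reagent 10 min RT; luminescence.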
Menin MLL FP FL = menin-MLL binding inhibition, fluorescein peptide | Fluorescence polarization, fluorescein-MLL peptide displacement from menin | FP activity change, % at 61.4 µM | 290,000 tested, under 10 active; active = well fitted curve in the direction sought with a large enough effect in the polarisation, not every such curve was filed as active; inconclusive = small, poorly fitted or top-dose-only effect, or effect the other way, or a change in a side signal; inactive = no such curve, though single readings can be large or run the other way; the % refers to the polarisation; note: % of control where 0% means no effect
* hit, by the source's call; u = inconclusive; x = not tested or not shown. The full list was thinned out, with hits kept by preference.

SMILES	ClpP mod	Menin-MLL TR inh	CXXC DNA block	p53 reactivation	Menin MLL FP FL
CC1=CC(O)=NS(=O)(=O)O1	0%	x	x	x	x
CC1(C)Cc2c(C#N)c(N3CCOCC3)nc(-c3ccccc3)c2CO1	35µM*	-13%	3%	-2%	-1
COc1ccc(OC)c(C2C(C(=O)Nc3nc4ccccc4s3)=C(C)NC3=C2C(=O)CCC3)c1 (stereo not given)	28µM*	10%	21%	-5%	2
Cc1nnc(NC(=O)C2CC(=O)N(c3ccc4c(c3)OCCO4)C2)s1 (stereo not given)	-1%	x	x	u	x
Cc1ccc(C(=O)Nc2ccc(Br)cc2)cc1S(=O)(=O)Nc1ccccn1	28µM*	-11%	7%	4%	-4
CC1CCN(S(=O)(=O)c2ccc3c(c2)N(CC(=O)NCCN(C)C)C(=O)CS3)CC1	0%	x	x	x	x
COc1cc(C(=O)O[C@@H]2CC3CC[C@]2(C)C3(C)C)ccc1O	x	-15%	x	x	1
O=C(C[n+]1cc(Br)cc(Br)c1)c1ccc2c(c1)CCCC2	0%	x	x	x	x
COc1ccc(OC)c(NC(=O)c2ccc(CN3CCOCC3)cc2)c1	-4%	3%	1%	-1%	6
CCOC(=O)CNC(=O)O[C@H]1C(=O)c2ccc(OC)cc2O[C@@H]1c1ccc2c(c1)OCO2	x	-1%	x	x	0
CCOc1ccc(NC(=O)c2ccc(-c3ccccc3)s2)cc1	-4%	x	x	x	x
O=C(NCc1ccccc1F)c1ccc(S(=O)(=O)Nc2cccc(C(F)(F)F)c2)cc1	-2%	14%	u	5%	6
COc1cc(C)ccc1OCCSc1nc2ccc(NC(=O)c3ccc4c(c3)OCO4)cc2s1	22µM*	x	x	x	x
C(=C\c1ccnc2ccccc12)/c1ccc(N2CCNCC2)cc1	0%	x	x	x	x
Cn1c(=O)c2c(nc(N/N=C/c3cccs3)n2Cc2ccccc2)n(C)c1=O	-1%	-11%	30%	11%	7
O=c1cc(-c2ccccc2)n2c(SCc3c(F)cccc3Cl)nnc2[nH]1	-27%	x	x	x	x
CC(=O)/C(=C/Nc1ccc(Oc2ccccc2)cc1)c1ccccc1	7.9µM*	-9%	1%	1%	0
O=C(NCCOc1ccccc1)C1=CC=CN2CCS(=O)(=O)N=C12	32µM*	x	x	13%	x
O=S(=O)(c1ccc2c(c1)CCCC2)N1CCN(c2nc(-c3ccccc3)nc3ccccc23)CC1	-7%	x	x	x	x
Clc1ccc(-c2csc3ncnc(Sc4nnnn4C4CC4)c23)cc1	-8%	x	x	x	x
N#Cc1c(N2CCCC2)nc(N)c2c(N)nc(N3CCCC3)cc12	7.9µM*	u	u	u	0
COc1ccccc1CNC(=O)CSc1nc(=O)[nH]c2c1CCC2	-1%	x	x	x	x
CN(C)c1ccc(/C=C/c2ccnc3ccc(Cl)cc23)cc1	2%	x	x	x	x
Cn1nc(C(F)(F)F)c(C#N)c1N1CCN(c2ccc(F)cc2)CC1	14µM*	1%	-7%	-4%	1
COCCCn1c(=NC(=O)c2ccncc2)c(C#N)cc2c(=O)n3cccc(C)c3nc21	0.71µM*	3%	u	6%	u
C=CC[C@H](c1ccc(F)cc1)N(CC(C)C)S(=O)(=O)C=C	2%	x	x	x	x
C/C(=N\Nc1ccc(F)cc1F)c1ccc(N2CCOCC2)cc1	-3%	8%	-13%	0%	1
O=C(COC(=O)c1ccccc1O)Nc1cccc(S(=O)(=O)NC2=NCCCCC2)c1	x	x	-5%	4%	7
O=C(O)c1cc(S(=O)(=O)O)ccc1O	20µM*	4%	-2%	7%	2
O=C(Nc1cccc(S(=O)(=O)N2CCCCC2)c1)c1ccccc1NS(=O)(=O)c1ccc(F)cc1	32µM*	26%	-5%	2%	6
